Screening results as filed in PubChem BioAssay.
Most compounds without a hit are left out; they make up all but 21% or so of the library.
SARS PLP yeast: SARS-CoV PLP inhibition in yeast; S. cerevisiae expressing SARS-CoV PLpro, growth rescue; Potency, µM (highest dose often 32.9 µM), actives largely listed as activators; 0.19% of 330,000 active; AID 485353; calls by dose curve; also: nearly all actives have a fitted effect of over 55% in size
NS1 function inh: influenza NS1 inhibition; Potency, µM (series often up to 46.1 µM); 0.4% of 270,000 active; calls by dose curve; also: actives are rising curves; nearly all actives have a fitted effect of over 50% in size
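S. cerevisiae expressing influenza A NS1, grown in glucose, washed, then diluted 1:100 into pH 6.0 -URA galactose medium with 23 nl compound. Growth recovery read as OD600; NS1-free strain serves as control.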
Shiga toxin inh: inhibitors of Shiga toxin in Vero cells | Vero cells, Shiga toxin protein synthesis inhibition reporter | inhibition, % at 38.7 µM | 9.2% of 290,000 active | AID 2315; in the data active = inhibition mostly above about 28%, no sharp cut-off; inactive = mostly below about 43%
Cycloheximide cs: affects cycloheximide protein synthesis inhibition readout, counter-screen. cell reporter, cycloheximide protein synthesis inhibition counterscreen. 12% of 300,000 active. max response, %; in the data active = max response mostly above about 13%, no sharp cut-off; inactive = mostly below about 14%; also: read at 38.3 µM for the half of the compounds with a filed dose
Pf growth 96h: P. falciparum growth inhibition at 96 hour, primary screen for plastid delayed-death inhibitors. P. falciparum luciferase reporter growth, 96 h. Potency, µM (series often up to 28.7 µM), most hits filed as inhibitors. 6.9% of 320,000 active. AID 504834
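Erythrocytes infected with luciferase-expressing P. falciparum were dispensed at 2% hematocrit and 0.05% parasitemia (final), then incubated with compounds 96 hours at 37 C in 5% CO2. Luminescence after detection reagent addition reported growth.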
Pf growth 48h: P. falciparum growth inhibition at 48 hours (one generation). P. falciparum luciferase growth in erythrocytes, 48 h. Potency, µM (titrated, usually from 28.7 µM), hits mostly inhibitors. AID 504832. 5.9% of 310,000 active
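In quantitative HTS format, infected erythrocytes bearing luciferase-reporter parasites were treated for a single generation at 37 C. Luminescence after adding detection reagent served as the growth measure.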
Each line names hits and unclear results; the compound was inactive in the other large screens; ! = not confirmed by another sample. Unless noted, calls follow the shape of the dose curve; as a rule, active = well fitted inhibition curve with a large enough effect; inconclusive = small, poorly fitted or top-dose-only effect, or another doubt; inactive = no such curve, though single readings can be large or run the other way.

O=C(CN1C(=O)COc2ccccc21)N1CCOCC1	none
Cc1cc(C)cc(NC(=O)N2CCc3ccccc3C2)c1	Shiga toxin inh 74.9, Cycloheximide cs 36.4
CCCCSC1=C(C#N)C(c2ccccc2C)C(C(=O)OCC)C(=O)N1 (stereo not drawn)	Pf growth 48h inconclusive
CCOc1cc(N2CCOCC2)c(OCC)cc1NC(=O)COC(=O)c1cccc2ccccc12	none
COc1cc(NC(=O)c2cccc(F)c2)cc(OC)c1OC	none
C/C(=N\NC(=O)CSc1nc2ccccc2[nH]1)c1ccncc1	none (no result: NS1 function inh)
CCCCC(O)(c1ccc(OC)cc1)C(CN1CCOCC1)c1ccccc1 (stereo not drawn)	none (no result: Pf growth 48h)
Cc1nc2c(-c3ccc(F)cc3)cnn2c2c1CCC2	Shiga toxin inh 53.1, Cycloheximide cs 37.7 (no result: NS1 function inh)
C/C(Cc1ccccc1)=N\NC(=O)c1ccc(F)cc1	Cycloheximide cs 26, Pf growth 96h inconclusive
CCn1nc(C(=O)Nc2ccc(Cl)c(S(=O)(=O)N3CCOCC3)c2)c2ccccc2c1=O	Pf growth 96h inconclusive, Pf growth 48h 10µM (no result: NS1 function inh, Shiga toxin inh, Cycloheximide cs)
CCn1nc(C(=O)Nc2cccc(S(=O)(=O)N3CCCC3)c2)c2ccccc2c1=O	Pf growth 96h inconclusive, Pf growth 48h 13µM (no result: NS1 function inh, Shiga toxin inh, Cycloheximide cs)
COCCNC(=O)c1ccccc1NC(=O)Cc1ccccc1	Pf growth 96h inconclusive
CC(C)(C)C(=O)CSc1nnc(Nc2ccccc2)s1	Cycloheximide cs 34 (no result: NS1 function inh)
COc1ccc(OC)c(NC(=O)c2ccc(NC(C)=O)cc2)c1	none
Cc1csc2c(SCC(=O)NNC(=O)C(Cl)Cl)ncnc12	Pf growth 96h inconclusive, Pf growth 48h 3.29µM
O=C(CN1CCN(C(=O)c2cccc(-n3cnnn3)c2)CC1)Nc1ccccc1Cl	Pf growth 96h inconclusive (no result: NS1 function inh, Shiga toxin inh, Cycloheximide cs)
S=C(NCCc1ccccc1)N1CCN(C2CCCCC2)CC1	Pf growth 48h inconclusive (no result: NS1 function inh)
CCCCN(c1ccccc1)S(=O)(=O)c1ccc2c(c1)CCN2C(=O)CCC(=O)O	Pf growth 96h 9.28µM, Pf growth 48h inconclusive
Cc1cc(NC(=O)CN(C)S(=O)(=O)c2cccc(Cl)c2)no1	none (no result: NS1 function inh)
COc1ccc(NC(=O)CSc2nnc(C)n2Cc2ccccc2)cc1	none
CCCCn1c(N)c(N(CCC(C)C)C(=O)c2ccc([N+](=O)[O-])s2)c(=O)[nH]c1=O	Pf growth 96h inconclusive, Pf growth 48h 9.28µM (no result: NS1 function inh, Shiga toxin inh, Cycloheximide cs)
CCCCn1c(N)c(N(CC(C)C)C(=O)CSCC(=O)Nc2cccc(C)c2)c(=O)[nH]c1=O	Pf growth 96h inconclusive, Pf growth 48h 11.7µM (no result: NS1 function inh, Shiga toxin inh, Cycloheximide cs)
Cc1cc(CNC(=O)[C@]2(C(F)(F)F)C[C@H](CCC3CCCCC3)CCCO2)nn1C	none (no result: SARS PLP yeast, NS1 function inh, Pf growth 96h, Pf growth 48h)
O=C(COC(=O)c1ccc(F)cc1F)Nc1cc(S(=O)(=O)N2CCOCC2)ccc1Cl	none (no result: NS1 function inh, Shiga toxin inh, Cycloheximide cs)
O=C(/C=C/c1ccccc1)C1=C(O)C(=O)N(CCO)C1c1ccc2c(c1)OCO2 (stereo not drawn)	none
Cc1ccc(-c2csc3nc(=O)c(C)nn23)cc1	Pf growth 96h 5.22µM
CN(C(=O)CSc1nnc(Nc2ccccc2)s1)c1c(N)n(Cc2ccccc2)c(=O)[nH]c1=O	Cycloheximide cs 29 (no result: Pf growth 96h)
CCN=c1scc(C)n1/N=C/c1cc(Br)c(O)c(OC)c1	Cycloheximide cs 14, Pf growth 96h 5.9µM, Pf growth 48h inconclusive (no result: NS1 function inh)
CN(C(=O)CC1C(=O)NCCN1Cc1ccc(F)c(F)c1)C1CCCCC1 (stereo not drawn)	Pf growth 96h inconclusive
CC(=O)NCC1(O)CCCC(C)C1 (stereo not drawn)	Pf growth 96h inconclusive
CC1CCN(C(=O)C(C)OC(=O)CSc2ccc([N+](=O)[O-])cc2)CC1 (stereo not drawn)	none (no result: NS1 function inh, Shiga toxin inh, Cycloheximide cs)
COc1ccc(Cc2nc(-c3cccnc3)no2)cc1OC	Pf growth 96h inconclusive
CCOC(=O)C1CCCN(CC(=O)N(C)c2c(N)n(Cc3ccccc3)c(=O)[nH]c2=O)C1 (stereo not drawn)	none (no result: NS1 function inh, Shiga toxin inh, Cycloheximide cs, Pf growth 96h, Pf growth 48h)
Oc1ccccc1C1=Nc2nc3ccccc3n2C(c2ccccc2)C1 (stereo not drawn)	Shiga toxin inh 84.4, Cycloheximide cs 49.2, Pf growth 48h inconclusive
CC(C)(C)c1csc(NNC(=O)c2ccc(Br)cc2)n1	Shiga toxin inh 94, Cycloheximide cs 40, Pf growth 96h inconclusive, Pf growth 48h 2.9µM (no result: NS1 function inh)
CN(C)C(=S)SSC(=S)N(C)C	Cycloheximide cs 23, Pf growth 96h 0.76µM, Pf growth 48h 0.85µM
O=C(c1ccco1)N(CCC(c1ccccc1)c1ccco1)Cc1ccc(F)cc1 (stereo not drawn)	Cycloheximide cs 21.9, Pf growth 96h inconclusive, Pf growth 48h inconclusive
Cc1nn(CC(=O)c2ccccc2)c(=O)c2nn(-c3ccccc3F)c(C)c12	Pf growth 96h inconclusive
CCCN(CCC)C(=O)Cn1c2ccccc2c2nc(=O)cc(C)n21	none (no result: Pf growth 48h)
CC(C)c1ccc(C(=O)N/N=C/c2cccc(Cl)c2Cl)cc1	none
O=C(CSC1CC(=O)N(c2ccc(C(=O)O)cc2)C1=O)Nc1ccc(Cl)cc1 (stereo not drawn)	Pf growth 96h 11.7µM
CCOC(=O)c1c(C)[nH]c(C(=O)COC(=O)CNC(=O)c2ccc(Cl)cc2Cl)c1C	none
O=C(O)COc1ccccc1/C=N/NC(=O)CNC(=O)c1ccc(F)cc1	none
COc1ccc2oc(C(=O)NCC3CCCO3)c(C)c2c1 (stereo not drawn)	Shiga toxin inh 98, Cycloheximide cs 65
O=C(N/N=C/c1ccccc1Cl)c1ccc(F)cc1	SARS PLP yeast inconclusive, Shiga toxin inh 72, Cycloheximide cs 56
COc1ccc(C(C(=O)NC2CCCCC2)N(C(=O)c2sc(C)nc2C)c2ccc(OC)cc2)cc1 (stereo not drawn)	none
CN1CCN(C2=Nc3cc(Cl)ccc3Nc3ccccc32)CC1	Pf growth 96h inconclusive, Pf growth 48h 17µM
Cc1noc(C)c1COC(=O)c1ccc2c(c1)OCO2	Pf growth 96h 7.38µM (no result: Pf growth 48h)
S=C(NCCc1ccccc1)N1CCN(C(=S)NCCc2ccccc2)CC1	none (no result: NS1 function inh, Shiga toxin inh, Cycloheximide cs)
Cc1cccn2c(=O)c(C=C(C#N)C#N)c(N3CCN(c4cccc(Cl)c4)CC3)nc12	Pf growth 96h inconclusive, Pf growth 48h 7.38µM
COc1cccc(CN2CCNC(=O)C2CC(=O)NCC2CCOCC2)c1 (stereo not drawn)	Pf growth 96h inconclusive
COc1cc(/C=C/C(=O)OCC(=O)NCC2CCCCC2)ccc1O	Pf growth 48h inconclusive (no result: NS1 function inh, Shiga toxin inh, Cycloheximide cs)
COc1ccc(N(CC(=O)NCc2ccncc2)S(=O)(=O)c2ccccc2[N+](=O)[O-])c(OC)c1	none
COc1cc2nc(N(C)CCCNC(=O)[C@@H]3CCCO3)nc(N)c2cc1OC	none (no result: SARS PLP yeast, NS1 function inh, Shiga toxin inh, Cycloheximide cs)
COc1ccc2oc(C(=O)Nc3ccc(S(=O)(=O)N(C)C4CCN(C)CC4)cc3)c(C)c2c1	Pf growth 96h inconclusive, Pf growth 48h 5.9µM
COc1cccc(/C=N/c2oc(-c3ccccc3)cc2C#N)c1O	Cycloheximide cs 23.7
CCCCCCC(=O)N(O)C1CC(=O)N(Cc2ccccc2)C1=O (stereo not drawn)	Pf growth 48h 5.9µM (no result: Pf growth 96h)
